Data published in PubChem BioAssay (NCI).
Compounds without any hit were thinned out: in the full panel of roughly 83,000, 20% have a hit.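 Single-concentration screen, 48 h exposure, 96-well plates. Endpoint: percent growth. Below 10 = active.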 Values without a mark were called inactive. Activity calls are given as the source filed them.

System: SK-MEL-2 melanoma
Assay: NCI-60 one-dose screen, 48 h (100 = growth as untreated, 0 = no growth, -100 = all killed)
Conditions: 10 µM unless noted

Question: For O=C(Nc1ccc(CN2CCOCC2)c(C(F)(F)F)c1)c1nc2ccc3[nH]ncc3c2c2c1CCCC2, which growth is on record?
Answer: 103%

Question: CC(C)[C@H]1CCC2=C3CC[C@]45OC(=O)[C@@]6(CCC(C)(C)C[C@H]64)CC[C@@]5(C)[C@]3(C)CC[C@@]21C was tested. Which growth did it give?
Answer: 74.9% [100 µM]

Question: Cc1ccc2c(c1)/C(=N\N=C/c1cn(C(C)C)c3ccccc13)C(=O)N2 was tested. Which growth did it give?
Answer: 81.2%

Question: How did the growth turn out when COc1ccc(C(=O)c2nccc3cc(OC)c(OC)cc23)cc1OC was run?
Answer: 108%

Question: Which growth does the source give for Nc1cc(C(=O)O)[nH]c(=S)n1 here?
Answer: 98.9%

Question: With CC1(C)CC[C@]2(C(=O)O)CC[C@]3(C)C(=CC[C@@H]4[C@@]5(C)C/C(=C/c6cccnc6)[C@H](O)C(C)(C)[C@@H]5CC[C@]43C)[C@@H]2C1 as the compound, how does the growth read?
Answer: -29.9% [100 µM] (active)

Question: ClC1=C(Cl)C(Cl)=C(Cl)C1=Cc1ccccc1 was tested. Which growth did it give?
Answer: -28% (active)

Question: CCCCC(CCCCCC(CCCC)C1NC(C)Cc2cc(OC)c(OC)cc21)C1NC(C)Cc2cc(OC)c(OC)cc21 (stereo unspecified) was tested. Which growth did it give?
Answer: -81.9% (active)

Question: COc1ccccc1S(=O)Nc1ccccc1 (stereo unspecified) was tested. Which growth did it give?
Answer: 82.5%

Question: Cc1cnc(N)nc1OCC(C)(C)CNC(=O)c1cccc(-c2ccc(S(=O)(=O)Nc3ccc4c(c3)N(C(=O)C3CC3)CCC4)cc2)c1 was tested. Which growth did it give?
Answer: 67.7%

Question: C=C(C)[C@@H]1CC[C@]2(COC(=O)c3ccccc3C(=O)O)CC[C@]3(C)[C@H](CC[C@@H]4[C@@]5(C)CC[C@H](OC(=O)c6ccccc6C(=O)O)C(C)(C)[C@@H]5CC[C@]43C)[C@@H]12 was tested. Which growth did it give?
Answer: 23.8% [100 µM]
